Data reported in the supplement of paper PMC11732987, “Enantioselective OTUD7B fragment discovery through chemoproteomics screening and high-throughput optimisation” (Communications Chemistry, 2025).

Key:
Test in all cases: log2 ratio of Biotin-Ahx-Ub-VS probe labelling (fragment/DMSO); higher = less target engagement (more negative = stronger competition), active = hit call of the paper (q ≤ 0.05, log2 ratio ≤ -1)
Settings in all cases: compound concentration: 200 uM; treatment time: 3 h
USP42 = target: T1, USP42 (UniProt Q9H9J4)
T1 sequence (whole entry): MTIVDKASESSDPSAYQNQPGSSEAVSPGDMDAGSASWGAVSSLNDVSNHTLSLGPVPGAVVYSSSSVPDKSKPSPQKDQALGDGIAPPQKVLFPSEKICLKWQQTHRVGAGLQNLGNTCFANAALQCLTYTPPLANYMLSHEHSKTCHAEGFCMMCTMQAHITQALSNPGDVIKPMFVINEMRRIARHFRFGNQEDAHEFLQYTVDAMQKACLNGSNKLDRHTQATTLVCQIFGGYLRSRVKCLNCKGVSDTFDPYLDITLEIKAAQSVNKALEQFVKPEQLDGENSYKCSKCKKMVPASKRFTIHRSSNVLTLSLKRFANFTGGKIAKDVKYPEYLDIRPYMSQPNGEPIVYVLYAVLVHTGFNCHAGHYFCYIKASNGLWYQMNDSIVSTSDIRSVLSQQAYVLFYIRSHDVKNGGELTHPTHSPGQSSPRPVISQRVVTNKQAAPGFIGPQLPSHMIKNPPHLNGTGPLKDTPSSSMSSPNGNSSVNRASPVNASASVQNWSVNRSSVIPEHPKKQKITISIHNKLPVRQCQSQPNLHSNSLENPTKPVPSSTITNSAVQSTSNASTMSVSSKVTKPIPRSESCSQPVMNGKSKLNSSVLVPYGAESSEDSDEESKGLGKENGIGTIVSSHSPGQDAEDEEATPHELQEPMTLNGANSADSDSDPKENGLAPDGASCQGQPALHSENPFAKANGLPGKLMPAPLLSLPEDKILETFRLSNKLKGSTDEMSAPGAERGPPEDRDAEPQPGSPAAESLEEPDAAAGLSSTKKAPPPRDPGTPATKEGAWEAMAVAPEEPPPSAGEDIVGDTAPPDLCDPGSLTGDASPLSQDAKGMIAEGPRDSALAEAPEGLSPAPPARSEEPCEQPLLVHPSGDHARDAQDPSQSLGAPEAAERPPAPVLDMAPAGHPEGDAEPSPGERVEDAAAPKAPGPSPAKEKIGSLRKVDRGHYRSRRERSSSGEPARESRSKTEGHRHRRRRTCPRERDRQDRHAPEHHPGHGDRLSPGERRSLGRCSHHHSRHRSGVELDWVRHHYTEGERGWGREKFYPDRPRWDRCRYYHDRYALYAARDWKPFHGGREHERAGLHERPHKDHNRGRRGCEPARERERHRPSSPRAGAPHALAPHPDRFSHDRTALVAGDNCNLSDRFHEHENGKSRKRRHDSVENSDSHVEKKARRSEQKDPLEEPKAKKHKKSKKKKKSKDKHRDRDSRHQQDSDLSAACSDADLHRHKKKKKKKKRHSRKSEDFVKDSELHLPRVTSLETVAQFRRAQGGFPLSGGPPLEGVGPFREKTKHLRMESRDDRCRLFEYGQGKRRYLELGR
How it was run: (§1)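 Average log2 ratios of fragment over vehicle were obtained by unpaired t-test from global-median-normalised Spectronaut label-free quantities. Proteins with ≥2 unique peptides were included. HEK293T lysate (495 µg per sample) was treated in triplicate with fragment at 200 µM or vehicle for 3 h, then with Biotin-Ahx-Ub-VS at 0.5 µM final for 1 h, and labelled DUBs were NeutrAvidin-enriched and run by diaPASEF LC-MS/MS.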

USP46 = USP46 (UniProt P62068)
Sequence of USP46 (P62068 whole entry): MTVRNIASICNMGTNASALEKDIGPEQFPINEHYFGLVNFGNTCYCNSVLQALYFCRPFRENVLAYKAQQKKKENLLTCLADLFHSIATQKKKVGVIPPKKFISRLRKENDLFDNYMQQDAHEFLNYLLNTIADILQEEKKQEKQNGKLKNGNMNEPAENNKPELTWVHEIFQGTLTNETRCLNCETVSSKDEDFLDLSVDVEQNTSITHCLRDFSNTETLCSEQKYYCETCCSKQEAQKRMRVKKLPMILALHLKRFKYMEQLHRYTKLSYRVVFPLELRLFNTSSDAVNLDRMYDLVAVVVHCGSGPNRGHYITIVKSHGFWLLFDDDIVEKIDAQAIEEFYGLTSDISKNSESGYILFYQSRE
How it was run: as §1

USP47 = target: T2, USP47 (UniProt Q96K76)
T2 sequence (whole entry): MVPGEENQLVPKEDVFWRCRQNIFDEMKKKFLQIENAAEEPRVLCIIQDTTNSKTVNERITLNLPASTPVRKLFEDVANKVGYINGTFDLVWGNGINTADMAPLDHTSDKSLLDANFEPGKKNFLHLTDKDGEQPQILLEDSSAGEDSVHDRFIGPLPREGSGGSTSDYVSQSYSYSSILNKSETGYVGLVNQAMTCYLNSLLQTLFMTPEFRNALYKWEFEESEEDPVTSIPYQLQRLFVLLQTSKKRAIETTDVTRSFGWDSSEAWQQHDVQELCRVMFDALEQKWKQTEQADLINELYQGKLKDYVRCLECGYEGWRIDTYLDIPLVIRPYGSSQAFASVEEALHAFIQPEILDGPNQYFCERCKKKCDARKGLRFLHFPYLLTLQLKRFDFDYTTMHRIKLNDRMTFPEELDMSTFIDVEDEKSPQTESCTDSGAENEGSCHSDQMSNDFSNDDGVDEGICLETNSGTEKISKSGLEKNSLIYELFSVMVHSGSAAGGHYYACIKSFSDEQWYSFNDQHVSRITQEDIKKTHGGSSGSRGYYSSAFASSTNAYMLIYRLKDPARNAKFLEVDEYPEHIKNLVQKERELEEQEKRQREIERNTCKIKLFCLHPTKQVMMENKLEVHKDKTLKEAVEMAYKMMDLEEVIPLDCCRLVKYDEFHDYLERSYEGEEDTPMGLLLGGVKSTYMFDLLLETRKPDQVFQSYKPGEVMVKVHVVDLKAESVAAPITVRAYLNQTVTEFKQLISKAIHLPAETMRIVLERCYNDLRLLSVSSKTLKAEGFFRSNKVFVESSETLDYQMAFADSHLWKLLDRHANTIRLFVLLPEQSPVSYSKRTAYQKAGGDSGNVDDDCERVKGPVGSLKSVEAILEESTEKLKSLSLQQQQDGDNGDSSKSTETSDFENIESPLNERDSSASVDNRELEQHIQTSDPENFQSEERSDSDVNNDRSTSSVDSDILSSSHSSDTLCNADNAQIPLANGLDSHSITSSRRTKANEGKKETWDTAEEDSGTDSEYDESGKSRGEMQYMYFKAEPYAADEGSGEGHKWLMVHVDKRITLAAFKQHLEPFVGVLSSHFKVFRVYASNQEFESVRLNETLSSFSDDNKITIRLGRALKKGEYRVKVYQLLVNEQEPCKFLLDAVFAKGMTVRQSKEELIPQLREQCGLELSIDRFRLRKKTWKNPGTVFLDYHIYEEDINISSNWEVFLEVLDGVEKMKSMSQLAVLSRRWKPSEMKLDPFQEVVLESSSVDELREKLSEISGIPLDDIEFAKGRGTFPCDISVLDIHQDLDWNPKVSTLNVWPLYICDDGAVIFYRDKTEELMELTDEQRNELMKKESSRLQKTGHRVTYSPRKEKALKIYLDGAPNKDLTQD
How it was run: as §1

USP48 = target: T3, USP48 (UniProt Q86UV5)
T3 sequence (whole entry): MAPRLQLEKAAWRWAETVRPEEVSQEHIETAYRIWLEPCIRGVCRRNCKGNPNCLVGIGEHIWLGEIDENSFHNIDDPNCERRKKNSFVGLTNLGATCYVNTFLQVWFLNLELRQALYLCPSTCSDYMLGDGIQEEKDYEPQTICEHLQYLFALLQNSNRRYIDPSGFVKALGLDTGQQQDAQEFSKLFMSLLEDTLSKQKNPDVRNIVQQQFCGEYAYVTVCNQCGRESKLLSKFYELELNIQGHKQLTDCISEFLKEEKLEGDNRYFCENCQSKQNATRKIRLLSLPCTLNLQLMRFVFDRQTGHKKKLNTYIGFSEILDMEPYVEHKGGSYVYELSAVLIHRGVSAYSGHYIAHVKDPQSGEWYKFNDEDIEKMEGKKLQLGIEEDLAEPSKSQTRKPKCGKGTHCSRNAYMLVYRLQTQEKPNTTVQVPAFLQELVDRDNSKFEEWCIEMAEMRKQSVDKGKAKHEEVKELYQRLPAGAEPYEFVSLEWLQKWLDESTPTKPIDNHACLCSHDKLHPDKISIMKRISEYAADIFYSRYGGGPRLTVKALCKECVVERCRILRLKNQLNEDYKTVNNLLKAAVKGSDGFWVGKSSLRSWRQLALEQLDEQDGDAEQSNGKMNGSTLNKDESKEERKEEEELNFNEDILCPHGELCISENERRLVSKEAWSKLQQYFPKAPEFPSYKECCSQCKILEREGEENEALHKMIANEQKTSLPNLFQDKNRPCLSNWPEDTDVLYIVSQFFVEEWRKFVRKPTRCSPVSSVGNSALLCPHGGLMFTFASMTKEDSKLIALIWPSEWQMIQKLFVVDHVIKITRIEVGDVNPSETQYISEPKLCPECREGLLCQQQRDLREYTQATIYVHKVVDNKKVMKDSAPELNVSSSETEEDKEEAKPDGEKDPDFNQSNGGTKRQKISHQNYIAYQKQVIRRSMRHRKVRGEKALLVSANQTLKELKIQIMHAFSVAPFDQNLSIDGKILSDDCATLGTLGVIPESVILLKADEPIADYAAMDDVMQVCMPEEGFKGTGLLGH
How it was run: as §1

USP5 = target: T4, USP5 (UniProt P45974)
T4 sequence (whole entry): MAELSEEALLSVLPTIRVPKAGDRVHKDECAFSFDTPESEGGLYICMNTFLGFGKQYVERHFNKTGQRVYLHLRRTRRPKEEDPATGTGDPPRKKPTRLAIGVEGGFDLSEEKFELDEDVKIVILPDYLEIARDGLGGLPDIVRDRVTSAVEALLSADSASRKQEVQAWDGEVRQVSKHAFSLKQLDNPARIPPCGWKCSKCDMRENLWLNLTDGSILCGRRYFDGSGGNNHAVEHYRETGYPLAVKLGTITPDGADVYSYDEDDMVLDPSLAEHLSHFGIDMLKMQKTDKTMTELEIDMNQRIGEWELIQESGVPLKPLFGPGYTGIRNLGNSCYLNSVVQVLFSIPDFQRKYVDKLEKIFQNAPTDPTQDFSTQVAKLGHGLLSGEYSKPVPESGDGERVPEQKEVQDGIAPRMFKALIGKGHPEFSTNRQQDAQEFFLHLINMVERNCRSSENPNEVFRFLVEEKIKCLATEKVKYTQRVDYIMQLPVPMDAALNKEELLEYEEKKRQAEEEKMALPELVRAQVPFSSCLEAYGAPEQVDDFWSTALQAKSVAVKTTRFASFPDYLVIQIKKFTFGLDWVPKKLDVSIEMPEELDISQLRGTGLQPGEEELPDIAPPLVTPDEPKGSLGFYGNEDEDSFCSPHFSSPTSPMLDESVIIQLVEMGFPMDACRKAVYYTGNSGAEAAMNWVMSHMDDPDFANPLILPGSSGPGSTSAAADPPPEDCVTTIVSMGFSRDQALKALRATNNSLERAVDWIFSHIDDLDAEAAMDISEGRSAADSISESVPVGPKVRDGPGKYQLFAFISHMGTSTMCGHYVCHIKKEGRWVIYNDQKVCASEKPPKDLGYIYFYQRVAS
How it was run: as §1

USP54 = USP54 (UniProt Q70EL1)
Sequence of USP54 (Q70EL1 whole entry): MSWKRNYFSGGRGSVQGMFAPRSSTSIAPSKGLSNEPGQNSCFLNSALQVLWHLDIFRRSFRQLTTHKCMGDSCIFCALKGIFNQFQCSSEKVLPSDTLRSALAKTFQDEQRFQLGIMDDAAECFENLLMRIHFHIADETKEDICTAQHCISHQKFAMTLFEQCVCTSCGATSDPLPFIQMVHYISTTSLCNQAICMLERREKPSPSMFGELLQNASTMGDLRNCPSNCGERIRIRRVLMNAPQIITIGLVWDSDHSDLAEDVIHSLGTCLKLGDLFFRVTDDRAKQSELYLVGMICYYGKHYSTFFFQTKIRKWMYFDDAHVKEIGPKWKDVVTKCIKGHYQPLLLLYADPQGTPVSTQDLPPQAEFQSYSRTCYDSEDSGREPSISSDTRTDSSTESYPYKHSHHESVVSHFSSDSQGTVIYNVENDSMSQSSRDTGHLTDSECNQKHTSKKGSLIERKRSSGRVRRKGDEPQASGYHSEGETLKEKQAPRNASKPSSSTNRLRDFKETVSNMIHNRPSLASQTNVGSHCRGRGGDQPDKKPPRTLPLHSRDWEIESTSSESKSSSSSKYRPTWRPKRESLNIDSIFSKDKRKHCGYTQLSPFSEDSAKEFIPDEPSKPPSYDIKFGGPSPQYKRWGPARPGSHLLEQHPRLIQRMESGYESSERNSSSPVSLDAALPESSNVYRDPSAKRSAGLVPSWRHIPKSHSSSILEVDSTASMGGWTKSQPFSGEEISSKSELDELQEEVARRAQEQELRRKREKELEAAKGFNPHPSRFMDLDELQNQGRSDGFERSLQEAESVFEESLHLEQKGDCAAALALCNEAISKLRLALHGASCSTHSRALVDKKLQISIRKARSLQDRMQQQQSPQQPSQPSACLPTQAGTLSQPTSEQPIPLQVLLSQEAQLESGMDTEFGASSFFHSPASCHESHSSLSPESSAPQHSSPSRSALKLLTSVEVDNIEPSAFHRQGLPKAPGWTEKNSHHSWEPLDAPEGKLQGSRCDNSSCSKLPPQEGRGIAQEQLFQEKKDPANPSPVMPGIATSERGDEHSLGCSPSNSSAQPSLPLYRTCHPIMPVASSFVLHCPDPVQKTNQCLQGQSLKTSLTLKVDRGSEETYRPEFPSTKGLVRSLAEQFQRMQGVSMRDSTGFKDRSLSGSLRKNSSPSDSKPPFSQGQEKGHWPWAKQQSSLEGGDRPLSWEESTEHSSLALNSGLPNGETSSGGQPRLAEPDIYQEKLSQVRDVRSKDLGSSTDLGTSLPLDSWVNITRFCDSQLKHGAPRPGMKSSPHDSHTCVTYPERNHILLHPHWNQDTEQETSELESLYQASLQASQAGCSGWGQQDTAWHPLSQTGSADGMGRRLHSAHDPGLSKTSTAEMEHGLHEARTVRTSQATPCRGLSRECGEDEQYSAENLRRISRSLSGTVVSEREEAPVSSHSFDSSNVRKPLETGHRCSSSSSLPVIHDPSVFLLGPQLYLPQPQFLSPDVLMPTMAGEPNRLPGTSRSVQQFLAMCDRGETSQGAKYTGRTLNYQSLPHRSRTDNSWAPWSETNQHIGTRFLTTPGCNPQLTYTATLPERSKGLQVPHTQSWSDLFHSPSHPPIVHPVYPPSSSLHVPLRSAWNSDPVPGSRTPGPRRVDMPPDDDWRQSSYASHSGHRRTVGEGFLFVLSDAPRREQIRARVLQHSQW
How it was run: as §1

USP7 = USP7 (UniProt Q93009)
How it was run: as §1

USP8 = target: T5, USP8 (UniProt P40818)
T5 sequence (whole entry): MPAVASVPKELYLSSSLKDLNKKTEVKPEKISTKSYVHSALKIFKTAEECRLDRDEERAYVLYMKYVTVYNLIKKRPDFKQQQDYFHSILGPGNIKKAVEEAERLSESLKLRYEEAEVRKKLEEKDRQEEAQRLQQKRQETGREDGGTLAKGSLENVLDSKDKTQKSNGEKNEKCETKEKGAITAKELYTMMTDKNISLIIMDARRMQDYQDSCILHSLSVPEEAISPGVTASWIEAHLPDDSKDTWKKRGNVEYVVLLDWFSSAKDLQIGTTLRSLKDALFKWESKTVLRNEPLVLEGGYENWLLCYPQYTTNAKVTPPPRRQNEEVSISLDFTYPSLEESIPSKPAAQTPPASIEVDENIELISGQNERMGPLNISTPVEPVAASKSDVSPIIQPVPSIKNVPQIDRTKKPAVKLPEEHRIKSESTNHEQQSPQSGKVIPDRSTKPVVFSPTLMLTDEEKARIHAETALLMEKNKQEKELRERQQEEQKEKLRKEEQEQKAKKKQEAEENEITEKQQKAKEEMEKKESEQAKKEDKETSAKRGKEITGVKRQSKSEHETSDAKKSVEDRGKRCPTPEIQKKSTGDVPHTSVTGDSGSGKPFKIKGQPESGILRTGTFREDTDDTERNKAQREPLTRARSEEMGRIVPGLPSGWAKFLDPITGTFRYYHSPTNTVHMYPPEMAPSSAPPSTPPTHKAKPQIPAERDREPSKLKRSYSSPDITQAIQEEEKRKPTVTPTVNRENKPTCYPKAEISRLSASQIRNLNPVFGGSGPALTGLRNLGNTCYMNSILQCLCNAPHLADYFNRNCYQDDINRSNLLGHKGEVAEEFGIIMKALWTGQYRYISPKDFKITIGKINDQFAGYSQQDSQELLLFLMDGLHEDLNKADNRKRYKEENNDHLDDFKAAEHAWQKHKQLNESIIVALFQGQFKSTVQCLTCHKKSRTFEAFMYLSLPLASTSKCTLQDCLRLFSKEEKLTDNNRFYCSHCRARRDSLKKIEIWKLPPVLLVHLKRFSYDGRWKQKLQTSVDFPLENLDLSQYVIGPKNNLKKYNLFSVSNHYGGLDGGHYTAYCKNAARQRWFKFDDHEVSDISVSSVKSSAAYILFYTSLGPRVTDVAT
How it was run: as §1

USP9X = USP9X (UniProt Q93008)
Sequence of USP9X (Q93008 whole entry): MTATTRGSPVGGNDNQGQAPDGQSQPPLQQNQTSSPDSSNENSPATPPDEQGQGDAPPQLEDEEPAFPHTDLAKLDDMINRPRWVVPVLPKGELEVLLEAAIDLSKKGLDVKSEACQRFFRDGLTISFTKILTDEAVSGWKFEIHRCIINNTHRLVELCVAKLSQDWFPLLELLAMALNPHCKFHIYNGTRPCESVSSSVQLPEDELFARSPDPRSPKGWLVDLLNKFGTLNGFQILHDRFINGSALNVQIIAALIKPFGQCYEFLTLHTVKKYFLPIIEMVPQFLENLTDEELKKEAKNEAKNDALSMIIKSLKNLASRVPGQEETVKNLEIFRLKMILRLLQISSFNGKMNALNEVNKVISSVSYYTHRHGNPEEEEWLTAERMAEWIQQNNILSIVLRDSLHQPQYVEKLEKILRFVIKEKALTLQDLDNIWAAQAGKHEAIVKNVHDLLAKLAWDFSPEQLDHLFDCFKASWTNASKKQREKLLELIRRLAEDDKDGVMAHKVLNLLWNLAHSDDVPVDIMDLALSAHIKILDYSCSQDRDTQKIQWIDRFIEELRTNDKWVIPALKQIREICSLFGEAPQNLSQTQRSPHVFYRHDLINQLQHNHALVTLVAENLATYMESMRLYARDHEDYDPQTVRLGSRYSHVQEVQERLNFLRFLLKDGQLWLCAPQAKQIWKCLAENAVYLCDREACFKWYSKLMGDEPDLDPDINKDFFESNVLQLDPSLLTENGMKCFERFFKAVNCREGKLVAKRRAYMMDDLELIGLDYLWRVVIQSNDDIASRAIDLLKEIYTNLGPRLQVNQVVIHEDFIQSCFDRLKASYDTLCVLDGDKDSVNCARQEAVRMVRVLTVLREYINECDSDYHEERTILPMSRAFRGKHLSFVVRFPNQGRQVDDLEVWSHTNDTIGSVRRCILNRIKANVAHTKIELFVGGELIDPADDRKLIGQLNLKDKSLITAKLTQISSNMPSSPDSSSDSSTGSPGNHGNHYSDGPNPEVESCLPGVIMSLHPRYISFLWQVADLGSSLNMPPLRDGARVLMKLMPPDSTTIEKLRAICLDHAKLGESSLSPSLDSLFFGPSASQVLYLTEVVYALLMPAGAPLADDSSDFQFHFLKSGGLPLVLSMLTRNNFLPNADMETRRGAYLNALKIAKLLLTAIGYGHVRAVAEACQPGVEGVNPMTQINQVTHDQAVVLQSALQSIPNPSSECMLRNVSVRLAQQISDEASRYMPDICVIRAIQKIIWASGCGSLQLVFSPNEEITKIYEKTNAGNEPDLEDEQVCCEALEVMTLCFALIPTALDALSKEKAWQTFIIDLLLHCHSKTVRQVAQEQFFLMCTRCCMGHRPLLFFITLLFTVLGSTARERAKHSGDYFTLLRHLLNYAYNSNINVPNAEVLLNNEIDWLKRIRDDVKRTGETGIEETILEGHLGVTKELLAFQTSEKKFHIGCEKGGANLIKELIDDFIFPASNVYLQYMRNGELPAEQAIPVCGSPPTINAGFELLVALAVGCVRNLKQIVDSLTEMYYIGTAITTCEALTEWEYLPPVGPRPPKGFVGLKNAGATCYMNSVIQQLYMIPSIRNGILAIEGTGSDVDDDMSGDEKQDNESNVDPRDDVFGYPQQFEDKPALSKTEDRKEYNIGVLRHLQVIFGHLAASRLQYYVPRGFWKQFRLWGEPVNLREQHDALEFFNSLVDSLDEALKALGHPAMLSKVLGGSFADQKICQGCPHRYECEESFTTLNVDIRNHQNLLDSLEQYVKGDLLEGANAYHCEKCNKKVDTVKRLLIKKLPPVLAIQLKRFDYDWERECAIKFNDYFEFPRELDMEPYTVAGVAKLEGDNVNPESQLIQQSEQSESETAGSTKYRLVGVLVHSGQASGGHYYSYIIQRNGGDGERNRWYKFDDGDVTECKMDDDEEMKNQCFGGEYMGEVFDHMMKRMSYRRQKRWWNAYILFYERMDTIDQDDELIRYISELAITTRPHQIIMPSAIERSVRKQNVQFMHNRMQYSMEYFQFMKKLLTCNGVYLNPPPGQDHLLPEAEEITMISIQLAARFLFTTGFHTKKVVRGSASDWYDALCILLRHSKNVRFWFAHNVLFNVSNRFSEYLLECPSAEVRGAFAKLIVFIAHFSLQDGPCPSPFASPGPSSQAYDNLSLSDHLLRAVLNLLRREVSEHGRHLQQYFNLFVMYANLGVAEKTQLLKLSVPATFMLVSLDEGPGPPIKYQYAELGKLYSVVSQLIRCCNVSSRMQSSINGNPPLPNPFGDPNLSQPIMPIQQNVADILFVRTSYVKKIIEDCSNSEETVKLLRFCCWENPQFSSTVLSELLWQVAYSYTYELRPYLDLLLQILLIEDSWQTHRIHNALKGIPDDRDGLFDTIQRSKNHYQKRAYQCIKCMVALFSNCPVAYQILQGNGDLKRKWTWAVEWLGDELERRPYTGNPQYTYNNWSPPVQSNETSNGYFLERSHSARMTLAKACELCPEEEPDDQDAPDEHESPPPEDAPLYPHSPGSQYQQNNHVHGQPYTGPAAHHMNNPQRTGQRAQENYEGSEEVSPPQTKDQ
How it was run: as §1

UniProt O00487 = target: UniProt O00487
Sequence of UniProt O00487 (O00487 whole entry): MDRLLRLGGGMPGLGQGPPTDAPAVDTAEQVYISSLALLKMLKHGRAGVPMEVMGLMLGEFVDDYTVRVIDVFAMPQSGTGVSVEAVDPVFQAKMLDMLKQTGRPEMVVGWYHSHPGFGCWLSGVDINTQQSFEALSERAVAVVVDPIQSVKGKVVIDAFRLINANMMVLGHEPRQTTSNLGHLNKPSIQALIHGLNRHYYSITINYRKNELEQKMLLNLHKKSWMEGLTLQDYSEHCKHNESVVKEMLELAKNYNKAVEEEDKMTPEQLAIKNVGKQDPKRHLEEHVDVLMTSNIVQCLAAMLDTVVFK
How it was run: as §1

Measured: log2 ratio of Biotin-Ahx-Ub-VS probe labelling

O=C(CCl)NCCC1COCCO1 (stereo not given)
inactive: USP42 0.357 | USP46 -0.000444 | USP47 -0.101 | USP48 -0.171 | USP5 -0.0923 | USP54 0.157 | USP7 -0.157 | USP8 -0.26 | USP9X -0.131 | UniProt O00487 -0.1
